Reference: the supplement of paper PMC8728848
The entries come from a sample that favours the strongest signals as a whole.

How the values were obtained:
Test in all cases: glycan array binding signal (z-score within array); higher = stronger binding
Settings in all cases: glycan notation: IUPAC condensed, linker removed
[1] = target: Fuc(a1-2)Gal(b1-3)GlcNAc(b1-3)Gal(b1-4)Glc
Method in brief: (§1)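 Glycan array binding is given as a within-array Z-score, which can be read as non-binding when negative. The arrays, 3228 of them, came from the Consortium for Functional Glycomics database and were retained only where the protein sequence was available. Z-scores were averaged across arrays of the same protein sequence at different concentrations or buffers and across linkers.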

[2] = target: Fuc(a1-2)Gal(b1-3)GlcNAc(b1-3)GalNAc
Method in brief: as §1

[3] = target: Fuc(a1-2)Gal(b1-3)[Fuc(a1-4)]GlcNAc(b1-2)Man(a1-3)[Fuc(a1-2)Gal(b1-3)[Fuc(a1-4)]GlcNAc(b1-2)Man(a1-6)]Man(b1-4)GlcNAc(b1-4)[Fuc(a1-6)]GlcNAc(b1-4)[Fuc(a1-6)]GlcNAc
Method in brief: as §1

[4] = target: Fuc(a1-2)Gal(b1-3)[Fuc(a1-4)]GlcNAc(b1-3)[Gal(b1-4)GlcNAc(b1-6)]Gal(b1-4)Glc
Method in brief: as §1

[5] = target: Fuc(a1-2)Gal3S(b1-4)GlcNAc
Method in brief: as §1

[6] = target: Fuc(a1-2)Gal6S(b1-3)GlcNAc6S
Method in brief: as §1

[7] = target: Fuc(a1-2)[GalNAc(a1-3)]Gal
Method in brief: as §1

[8] = target: Fuc(a1-2)[GalNAc(a1-3)]Gal(b1-4)GlcNAc
Method in brief: as §1

[9] = target: Fuc(a1-2)[GalNAc(a1-3)]Gal(b1-4)GlcNAc(b1-3)Gal(b1-4)GlcNAc
Method in brief: as §1

[10] = target: Fuc(a1-2)[GalNAc(a1-4)]Gal(b1-4)GlcNAc
Method in brief: as §1

[11] = target: Fuc(a1-2)[GalNAc(b1-3)]Gal
Method in brief: as §1

[12] = target: Fuc(a1-3)[Gal(b1-4)]GlcNAc(b1-2)Man
Method in brief: as §1

[13] = target: Fuc(a1-3)[Gal(b1-4)]GlcNAc(b1-3)Gal(b1-4)[Fuc(a1-3)]GlcNAc
Method in brief: as §1

[14] = target: Fuc(a1-3)[Gal(b1-4)]GlcNAc(b1-3)GalNAc
Method in brief: as §1

[15] = target: Fuc(a1-3)[Gal(b1-4)]GlcNAc6S
Method in brief: as §1

Gal(a1-3)GalNAc = target: Gal(a1-3)GalNAc
Method in brief: as §1

Gal(a1-4)GlcNAc = target: Gal(a1-4)GlcNAc
Method in brief: as §1

Gal(b1-3)Gal = target: Gal(b1-3)Gal
Method in brief: as §1

[16] = target: Gal(b1-3)GalNAc(b1-3)Gal(a1-4)Gal(b1-4)Glc
Method in brief: as §1

[17] = target: Gal(b1-3)GlcNAc(b1-3)Gal(b1-4)GlcNAc(b1-2)[Gal(b1-3)GlcNAc(b1-3)Gal(b1-4)GlcNAc(b1-6)]Man(a1-6)[Gal(b1-3)GlcNAc(b1-3)Gal(b1-4)GlcNAc(b1-2)Man(a1-3)]Man(b1-4)GlcNAc(b1-4)[Fuc(a1-6)]GlcNAc
Method in brief: as §1

[18] = target: Gal(b1-3)GlcNAc(b1-3)Gal(b1-4)GlcNAc(b1-3)Gal(b1-4)GlcNAc(b1-2)[Gal(b1-3)GlcNAc(b1-3)Gal(b1-4)GlcNAc(b1-3)Gal(b1-4)GlcNAc(b1-6)]Man(a1-6)[Gal(b1-3)GlcNAc(b1-3)Gal(b1-4)GlcNAc(b1-3)Gal(b1-4)GlcNAc(b1-2)Man(a1-3)]Man(b1-4)GlcNAc(b1-4)[Fuc(a1-6)]GlcNAc
Method in brief: as §1

Gal(b1-4)Gal = target: Gal(b1-4)Gal
Method in brief: as §1

Gal(b1-4)GlcNAc(b1-2)Man = target: Gal(b1-4)GlcNAc(b1-2)Man
Method in brief: as §1

[19] = target: Gal(b1-4)GlcNAc(b1-2)Man(a1-3)[Man(a1-6)]Man(b1-4)GlcNAc(b1-4)GlcNAc
Method in brief: as §1

[20] = target: Gal(b1-4)GlcNAc(b1-2)[Gal(b1-4)GlcNAc(b1-4)]Man(a1-3)[GlcNAc(b1-4)][Gal(b1-4)GlcNAc(b1-2)[Gal(b1-4)GlcNAc(b1-6)]Man(a1-6)]Man(b1-4)GlcNAc(b1-4)GlcNAc
Method in brief: as §1

[21] = target: Gal(b1-4)GlcNAc(b1-2)[Gal(b1-4)GlcNAc(b1-6)]Man(a1-6)[GlcNAc(b1-4)][Gal(b1-4)GlcNAc(b1-2)Man(a1-3)]Man(b1-4)GlcNAc(b1-4)GlcNAc
Method in brief: as §1

[22] = target: Gal(b1-4)GlcNAc(b1-3)Gal(b1-3)GlcNAc
Method in brief: as §1

[23] = target: Gal(b1-4)GlcNAc(b1-3)Gal(b1-4)Glc
Method in brief: as §1

[24] = target: Gal(b1-4)GlcNAc(b1-3)Gal(b1-4)GlcNAc
Method in brief: as §1

[25] = target: Gal(b1-4)GlcNAc(b1-3)Gal(b1-4)GlcNAc(b1-2)[Gal(b1-4)GlcNAc(b1-3)Gal(b1-4)GlcNAc(b1-6)]Man(a1-6)[Gal(b1-4)GlcNAc(b1-3)Gal(b1-4)GlcNAc(b1-2)Man(a1-3)]Man(b1-4)GlcNAc(b1-4)[Fuc(a1-6)]GlcNAc
Method in brief: as §1

[26] = target: Gal(b1-4)GlcNAc(b1-3)Gal(b1-4)GlcNAc(b1-3)Gal(b1-4)GlcNAc(b1-3)Gal(b1-4)GlcNAc(b1-3)Gal(b1-4)GlcNAc(b1-3)Gal(b1-4)GlcNAc(b1-2)Man(a1-3)[Gal(b1-4)GlcNAc(b1-3)Gal(b1-4)GlcNAc(b1-3)Gal(b1-4)GlcNAc(b1-3)Gal(b1-4)GlcNAc(b1-3)Gal(b1-4)GlcNAc(b1-3)Gal(b1-4)GlcNAc(b1-2)Man(a1-6)]Man(b1-4)GlcNAc(b1-4)GlcNAc
Method in brief: as §1

[27] = target: Gal(b1-4)GlcNAc(b1-6)Gal(b1-4)GlcNAc
Method in brief: as §1

[28] = target: Gal(b1-4)GlcNAc(b1-6)[Gal(b1-4)GlcNAc(b1-3)]GalNAc
Method in brief: as §1

B1: EUL D1A second (Oryza sativa) (protein)
chain: GAATACTIGGVPVHTVRVFSAAGEDYCLTVRNGTACLAPKNPRDDYQHWIKDMRHSNKIRDEEGYPAFALVNKVTGEAIKHSTGQGHPVKLVPYNPEYQDESVLWTESKDVGKGFRCIRMVNNIYLNFDAFHGDKDHGGIHDGTEIVLWKWCEGDNQRWKILPWILEQKLISEEDLNSAVDHHHHHH
[1]
  glycan array binding signal (z-score): -1.01
[2]
  glycan array binding signal (z-score): -0.565
[3]
  glycan array binding signal (z-score): 0.045
[4]
  glycan array binding signal (z-score): 1.09
[5]
  glycan array binding signal (z-score): 0.228
[6]
  glycan array binding signal (z-score): 1.43
[7]
  glycan array binding signal (z-score): -0.789
[8]
  glycan array binding signal (z-score): -1.07
[9]
  glycan array binding signal (z-score): -0.086
[10]
  glycan array binding signal (z-score): 0.772
[11]
  glycan array binding signal (z-score): -0.072
[12]
  glycan array binding signal (z-score): 0.112
[13]
  glycan array binding signal (z-score): -0.106
[14]
  glycan array binding signal (z-score): 0.566
[15]
  glycan array binding signal (z-score): -0.105
Gal(a1-3)GalNAc
  glycan array binding signal (z-score): -1.42
Gal(a1-4)GlcNAc
  glycan array binding signal (z-score): -1.01
Gal(b1-3)Gal
  glycan array binding signal (z-score): -0.342
[16]
  glycan array binding signal (z-score): 2.08
[17]
  glycan array binding signal (z-score): 4.86
[18]
  glycan array binding signal (z-score): 4.47
Gal(b1-4)Gal
  glycan array binding signal (z-score): 3.37
Gal(b1-4)GlcNAc(b1-2)Man
  glycan array binding signal (z-score): 1.59
[19]
  glycan array binding signal (z-score): -0.232
[20]
  glycan array binding signal (z-score): -0.986
[21]
  glycan array binding signal (z-score): -0.799
[22]
  glycan array binding signal (z-score): -0.245
[23]
  glycan array binding signal (z-score): -0.283
[24]
  glycan array binding signal (z-score): -0.532
[25]
  glycan array binding signal (z-score): 3.31
[26]
  glycan array binding signal (z-score): 0.069
[27]
  glycan array binding signal (z-score): -0.144
[28]
  glycan array binding signal (z-score): -0.385
